According to PubChem BioAssay (Tox21):
Inconclusive results are not listed. A number with no mark means an inactive call. The source made the active and inactive calls. Calls follow the shape of the dose curve; as a rule, active = well fitted cell-killing curve with a large enough effect in the repeat runs; inconclusive = weak or mixed curves, or effect the other way; inactive = flat fitted curve, though single readings scatter.

Assay: cAMP Responsive Elements (CRE) small molecule agonists, cell-based qHTS assay: qHTS cell viability counter screen (AID 2060914);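 also: viability read after 3 h of compound exposure; nearly all actives have a fitted effect of over 50% in size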
Conditions: CRE-bla HEK293T viability, CellTiter-Glo luminescence, 5 h; series mostly up to 92.4 µM; activity change, negative = cytotoxicity: at the top concentration
Excerpt: National Center for Advancing Translational Sciences [NCATS]
Division of Preclinical Innovation [DPI]
U.S. Environmental Protection Agency [EPA]
National Institutes of Environmental Health Sciences [NIEHS]
National Toxicology Program [NTP]
U.S. Food and Drug Administration [FDA]
CREB (cyclic-AMP Responsive Element Binding Protein) is a cellular transcription factor. It binds to certain DNA sequences called cAMP Responsive Elements (CRE) and regulates the transcription of the genes. […] This cell line can be used to find agonists/antagonists of the cyclic AMP signaling pathway. The activation of the report gene under culture conditions can be detected by fluorescence intensity. This cell line has been used to screen the Tox21 10K compound library to identify agonists that induce oxidative stress. The cytotoxicity of the Tox21 compound library against the CRE-bla cell line was tested in parallel by measuring the cell viability using CellTiter-Glo assay (Promega, Madison, WI) in the same wells.
Tox21 Assay Protocol Summary:
CRE-bla Hek 293T cells were suspended in assay medium (DMEM containing 10% dialyzed FBS, 0.1 mM NEAA, 1 mM sodium pyruvate and 25 mM HEPES) and dispensed at 2,000 cells/5 uL /well into 1536-well black wall/clear bottom plates using a Multidrop Combi (ThermoFisher Scientific, Waltham, MA) dispenser. After the assay plates were incubated at 37 C/5% CO2 for 18 hrs, 23 nL of compounds dissolved in DMSO, positive controls or DMSO only was transferred to the assay plate by a pintool workstation (Kalypsys, San Diego, CA). After the plates were incubated at 37 C/5% CO2 for 3 hrs, 1 uL of LiveBLAzer B/G FRET substrate (Invitrogen, Carlsbad, CA) was added to each well using Bioraptr Flying Reagent Dispenser (FRD, Aurora Discovery, San Diego, CA). The plates were incubated at room temperature for 2 h, then fluorescence intensities were measured using an Envision plate reader (PerkinElmer, Shelton, CT) at Excitation 405nm, Emission 460nm and 530nm. The % activity was determined from the ratio of 460nm/530nm. For cell viability readout that measures cytotoxicity, 4 uL /well of CellTiter-Glo reagent was added into the assay plates using Bioraptr FRD. After 30 min incubation at room temperature, the luminescence intensity in the assay plates was measured using a ViewLux (PerkinElmer, Shelton, CT) plate reader.
% is scaled to controls: 0 for no effect and ±100 for the full control effect; potency is read from the fitted curve at half-maximal effect.

SMILES | activity change, negative = cytotoxicity | Potency
CC(CCc1ccccc1)NC(C)C(O)c1ccc(O)cc1 (stereo not given) | -8.42% [at 42.5 µM] | –
COP(=S)(OC)Oc1ccc(Sc2ccc(OP(=S)(OC)OC)cc2)cc1 | – | inactive
CCS(=O)(=O)C(C)(C)S(=O)(=O)CC | 4.66% [at 42.5 µM] | –
CN(C)C1CSSSC1 | -11.2% | –
Clc1ccc(C(OCCN2CCCCC2)c2ccccc2)cc1 (stereo not given) | 0.596% [at 42.5 µM] | –
CCCCCl | -7.64% | –
Cc1cccc(C)c1NC(=O)CN1CCCC1=O | – | inactive
CCCCCCBr | 0.157% | –
Nc1ccccc1C(=O)Oc1ccc2ccccc2c1 | -13.3% | –
ClC1=C(Cl)C2(Cl)C3C(Cl)C(Cl)CC3C1(Cl)C2(Cl)Cl (stereo not given) | – | 54.5 µM (active)
Nc1c(Br)cc([N+](=O)[O-])cc1[N+](=O)[O-] | -20.8% | –
CC(C)N(C(=O)COc1nnc(C(F)(F)F)s1)c1ccc(F)cc1 | -13% | –
CC(C)NC(C)C | – | inactive
O=C(O)C(Cl)(Cl)Br | 4.7% | –
CC(C)CC(C)Nc1ccc(Nc2ccccc2)cc1 (stereo not given) | -25.5% | –
CNC(=O)O/N=C/C(C)(C)SC | – | inactive
Nc1ccc(Cl)cc1N | – | inactive
Cc1ccc(-c2c(Cl)nc(C#N)n2S(=O)(=O)N(C)C)cc1 | -7.66% | –
CCCCCCC#N | 0.448% | –
Cc1cc(C)nc(Nc2ccccc2)n1 | 7.25% | –

SMILES | activity change, negative = cytotoxicity | Potency
O=Cc1cccc(Oc2ccccc2)c1 | – | inactive
NC1=NC(=O)C(c2ccccc2)O1 (stereo not given) | 14% [at 42.5 µM] | –
CCOC(=O)CC(SP(=S)(OC)OC)C(=O)OCC (stereo not given) | – | inactive
c1ccc2c(c1)[nH]c1cnccc12 | -0.417% | –
CC(C)=CC1C(C(=O)OCc2cccc(Oc3ccccc3)c2)C1(C)C (stereo not given) | – | inactive
COC(=O)c1cc(Oc2ccc(Cl)cc2Cl)ccc1[N+](=O)[O-] | -7.76% | –
CCCCC/C=C\C/C=C\C/C=C\C/C=C\CCCC(=O)NCC(=O)O | -39.8% [at 42.5 µM] | –
O=[N+]([O-])c1ccccc1CCl | 0.0141% | –
C[N+](C)(C)Cc1ccccc1 | – | inactive
CN(C)C(=O)Nc1cccc(C(F)(F)F)c1 | – | inactive
CCOP(=S)(OCC)Oc1cnc2ccccc2n1 | – | inactive
C=CCOC(=O)C(C)(C)OC(=O)c1cc(-n2c(=O)cc(C(F)(F)F)n(C)c2=O)ccc1Cl | 4.27% | –
O=C1CN=C(c2ccccc2)c2cc([N+](=O)[O-])ccc2N1 | -0.688% [at 42.5 µM] | –
CN(N=O)C(N)=O | -1.35% | –
CCCOc1nn(C(=O)NS(=O)(=O)c2ccccc2C(=O)OC)c(=O)n1C | 4.12% | –
CC1(C)[C@H](C(=O)O[C@H](C#N)c2cccc(Oc3ccccc3)c2)[C@@H]1/C=C(\Cl)C(F)(F)F | -0.934% | –
Cc1ccc(OP(=O)(Oc2ccccc2)Oc2ccccc2)cc1 | 0.907% | –
C=CCN(CC=C)C(=O)C(Cl)Cl | – | inactive
CCOC(=O)c1cncn1C(C)c1ccccc1 (stereo not given) | 2.54% [at 42.5 µM] | –
CC1(C)COP(Oc2ccccc2)OC1 | -1% | –
